Hits are enriched below; roughly 4.1% of the tested compounds scored in any of these assays.
DAX1 inh-1: inhibitors of DAX1 repression of SF-1 activated StAR promoter | inhibition, % at 6.8 µM | HEK293T StAR-luciferase reporter, SF-1/DAX-1 repression relief | AID 652010 | actives 1.1% (n = 370,000);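 active = inhibition above the mean over all tested compounds plus 3 SD, cut at about 3.6% in these data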;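 note: 0% = DAX-1 cells with DMSO and 100% = cells lacking DAX-1 with DMSO; higher inhibition means more luminescence from relief of DAX-1 repression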
DAX1 inh-2: NR0B1 (DAX1) inhibition; actives 0.99% (n = 340,000); P51843; HEK293 Gal4-DAX1 luciferase reporter, luminescence; inhibition, % at 6.75 µM;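 active = inhibition above the mean over all tested compounds plus 3 SD, cut at about 4.2% in these data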;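 note: 0% = DAX1-transfected cells with DMSO and 100% = empty-vector control cells with DMSO; inhibition shows as a rise in luminescence from relieved DAX1 repression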
Target sequence (P51843 207-470 limits assumed): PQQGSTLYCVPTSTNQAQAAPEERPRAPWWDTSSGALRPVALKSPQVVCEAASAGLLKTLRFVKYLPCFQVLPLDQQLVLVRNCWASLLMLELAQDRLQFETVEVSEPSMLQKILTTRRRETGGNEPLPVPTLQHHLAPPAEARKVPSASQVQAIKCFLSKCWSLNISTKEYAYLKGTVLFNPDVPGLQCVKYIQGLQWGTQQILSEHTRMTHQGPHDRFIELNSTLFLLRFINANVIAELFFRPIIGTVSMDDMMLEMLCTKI
hcDAF12 agonist: activators of H. contortus DAF-12 nuclear receptor; HEK293 hcDAF-12 lit1-tk-luc reporter, luminescence; 0% DMSO, 100% Δ7-dafachronic acid; activation, % at 6.8 µM; actives 1.4% (n = 370,000);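 active = activation above the mean of all tested compounds plus 3 SD, cut at about 5.5% in these data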;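 note: 100% = response to 3 µM Δ7-dafachronic acid high control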
hgDAF12 agonist: agonists of H. glycines DAF-12 nuclear receptor; HEK293 GAL4-hgDAF12 UAS-luciferase reporter, agonist luminescence; normalized to butyrate control; activation, % at 6.8 µM; actives 1.8% (n = 370,000); AID 687014;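 active = activation above a cutoff set at the mean of all screened compounds plus 3 SD, cut at about 10% in these data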;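 note: 0% = DMSO wells and 100% = sodium butyrate wells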
ssDAF12 agonist: S. stercoralis DAF-12 activation, primary screen; HEK293 ssDAF-12/GRIP1 lit1-tk-luc reporter, luminescence; % of 3 µM dafachronic acid response; activation, % at 6.8 µM; actives 1% (n = 370,000); AID 652126;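 active = activation above the mean over all tested compounds plus 3 SD, cut at about 0.9% in these data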;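 note: 0% = DMSO-only wells and 100% = 3 µM delta7-dafachronic acid wells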
* hit, by the source's call.

What do the screens show for `CCOC(=O)[C@@H](CCc1ccccc1)N[C@@H](C)C(=O)N1CCC[C@H]1C(=O)O`?
DAX1 inh-1: 1; hcDAF12 agonist: 1; hgDAF12 agonist: 3; ssDAF12 agonist: -1

How did Cc1cccc2nc(CSc3nc4ccccc4o3)cn12 do in these assays?
DAX1 inh-1: 1; DAX1 inh-2: -1; hcDAF12 agonist: 0; hgDAF12 agonist: 0; ssDAF12 agonist: -1

What do the screens show for `COc1ccc(/C=C/c2nc(-c3ccccc3O)n[nH]2)cc1OC`?
DAX1 inh-1: 3; DAX1 inh-2: 2; hcDAF12 agonist: 0; hgDAF12 agonist: 12*; ssDAF12 agonist: -1

How did Cc1nnc(SCC(=O)Nc2cc(S(=O)(=O)N3CCOCC3)ccc2C)s1 do in these assays?
DAX1 inh-1: 0; DAX1 inh-2: 0; hcDAF12 agonist: -1; hgDAF12 agonist: 0; ssDAF12 agonist: -1

Results for Cc1csc(NC(=O)c2ccco2)n1 ?
DAX1 inh-1: 1; DAX1 inh-2: 1; hcDAF12 agonist: 1; hgDAF12 agonist: 5; ssDAF12 agonist: 1.0*

Results for COc1cc(OC)cc(-c2nc(-c3ccc(Br)cc3)no2)c1 ?
DAX1 inh-1: 0; DAX1 inh-2: 1; hcDAF12 agonist: 2; hgDAF12 agonist: 0; ssDAF12 agonist: -1

What do the screens show for `O=C(COc1ncnc2ccccc12)c1ccc2c(c1)OCCO2`?
DAX1 inh-1: 2; DAX1 inh-2: 2; hcDAF12 agonist: 5; hgDAF12 agonist: 11*; ssDAF12 agonist: 0

Results for CN1C(=O)c2ccccc2C(C(=O)O)C1c1cn(C)c2ccccc12 (stereo unspecified) ?
DAX1 inh-1: 0; DAX1 inh-2: 0; hcDAF12 agonist: 5.9*; hgDAF12 agonist: 0; ssDAF12 agonist: -1

What do the screens show for `C=CCNc1nc2cc(-c3ccccc3C)sc2c(=O)n1C`?
DAX1 inh-1: -3; hcDAF12 agonist: 2; hgDAF12 agonist: 3; ssDAF12 agonist: 0

Results for CCOc1ccc(Oc2c(Cl)c(Br)nn(Cc3cccc4ccccc34)c2=O)cc1 ?
DAX1 inh-1: 0; hcDAF12 agonist: -1; hgDAF12 agonist: 0; ssDAF12 agonist: -1

Results for Clc1nccnc1N/N=C/c1ccc(Br)cc1 ?
DAX1 inh-1: 2; DAX1 inh-2: 5.1*; hcDAF12 agonist: 2; hgDAF12 agonist: 13*; ssDAF12 agonist: 0

Results for CCOc1ccccc1Nc1nc(-c2cccnc2)cs1 ?
DAX1 inh-1: -1; DAX1 inh-2: 1; hcDAF12 agonist: 0; hgDAF12 agonist: 3; ssDAF12 agonist: -1

How did COc1ccc(C=Nn2c(-c3ccc(F)cc3)n[nH]c2=S)cc1OCc1ccccc1 do in these assays?
DAX1 inh-1: 0; hcDAF12 agonist: 0; hgDAF12 agonist: 2; ssDAF12 agonist: -2

What do the screens show for `C/C(=N/NC(=O)c1ccc(C)s1)c1cccc(NC(=O)c2ccoc2C)c1`?
DAX1 inh-1: 1; DAX1 inh-2: 0; hcDAF12 agonist: -1; hgDAF12 agonist: 4; ssDAF12 agonist: -1

Results for CCCCCn1cnc2sc(CC)cc2c1=O ?
DAX1 inh-1: 3; DAX1 inh-2: 0; hcDAF12 agonist: 1; hgDAF12 agonist: 12*; ssDAF12 agonist: -1

What do the screens show for `COc1ccc(OCc2cc(C(=O)N3CCCCCC3)no2)c(Cl)c1`?
DAX1 inh-1: 4.1*; DAX1 inh-2: 1; hcDAF12 agonist: -1; hgDAF12 agonist: 9; ssDAF12 agonist: 0

Results for Cc1ccc(Nc2ccc(C(=O)O)cc2N)cc1 ?
DAX1 inh-1: 3; hcDAF12 agonist: 2; hgDAF12 agonist: 7; ssDAF12 agonist: 1.1*

How did O=C1C(=O)N(c2ccccc2)C(c2ccccc2[N+](=O)[O-])/C1=C(\O)c1ccccc1 (stereo unspecified) do in these assays?
DAX1 inh-1: -1; DAX1 inh-2: 0; hcDAF12 agonist: 5; hgDAF12 agonist: 4; ssDAF12 agonist: 1.6*

What do the screens show for `COc1ccc(Cl)cc1NC(=O)COC(=O)C1COc2ccccc2O1` (stereo unspecified)?
DAX1 inh-1: 0; DAX1 inh-2: 0; hcDAF12 agonist: 6; hgDAF12 agonist: 1; ssDAF12 agonist: 1.0*

How did Cc1ccc(CSc2nnc(SCC(=O)N/N=C/c3ccc(C(=O)O)cc3)s2)cc1 do in these assays?
DAX1 inh-1: 2; DAX1 inh-2: 4.3*; hcDAF12 agonist: 0; hgDAF12 agonist: 2; ssDAF12 agonist: -2

How did Cc1cc(C(=O)COC(=O)C23CC4CC(CC(O)(C4)C2)C3)c(C)n1C do in these assays?
DAX1 inh-1: 3; DAX1 inh-2: 4.5*; hcDAF12 agonist: 5; hgDAF12 agonist: 11*; ssDAF12 agonist: 1

Results for Cc1ccc(C(=O)Nc2nc(=O)n(C(=O)CC(C)C)s2)cc1 ?
DAX1 inh-1: 0; DAX1 inh-2: 1; hcDAF12 agonist: 0; hgDAF12 agonist: 0; ssDAF12 agonist: -1

What do the screens show for `CS(=O)(=O)c1ccc(-c2nn[nH]n2)cc1`?
DAX1 inh-1: 0; DAX1 inh-2: 0; hcDAF12 agonist: 0; hgDAF12 agonist: -1; ssDAF12 agonist: -1

How did c1ccc2c(c1)Cn1c-2nc2ccccc21 do in these assays?
DAX1 inh-1: 3; DAX1 inh-2: 1; hcDAF12 agonist: 6.0*; hgDAF12 agonist: 13*; ssDAF12 agonist: 0

How did COC(=O)C1=C(C)NC2=C(C(=O)CCC2)C1c1coc2ccccc2c1=O (stereo unspecified) do in these assays?
DAX1 inh-1: -1; DAX1 inh-2: -1; hcDAF12 agonist: 2; hgDAF12 agonist: 1; ssDAF12 agonist: 0

How did COc1cc(-c2noc(C)c2C(=O)NCc2ccc3c(c2)OCO3)cc(OC)c1OC do in these assays?
DAX1 inh-1: 0; DAX1 inh-2: 2; hcDAF12 agonist: 0; hgDAF12 agonist: 0; ssDAF12 agonist: -2

What do the screens show for `Cc1nn(-c2ccccc2)c2sc(C(=O)NNC(=O)COc3ccccc3)cc12`?
DAX1 inh-1: 1; DAX1 inh-2: 1; hcDAF12 agonist: 2; hgDAF12 agonist: 1; ssDAF12 agonist: 1.6*

What do the screens show for `CCCCNC(=O)N(C)c1nc2ccccc2s1`?
DAX1 inh-1: 4; DAX1 inh-2: 0; hcDAF12 agonist: 5.8*; hgDAF12 agonist: 9; ssDAF12 agonist: -1

Results for C#CCNC(=O)C[C@H]1C[C@@]2(C(=O)OC)C(=C[C@H](C(C)C)O[C@@H]2C2CC2)N(Cc2ccccc2)C1=O ?
DAX1 inh-1: 0; hcDAF12 agonist: -1; hgDAF12 agonist: 0; ssDAF12 agonist: -1

Results for COCCNC(=O)CN(C(=O)Cn1nnc2ccccc21)c1ccc(C)c(F)c1 ?
DAX1 inh-1: 0; DAX1 inh-2: 2; hcDAF12 agonist: 1; hgDAF12 agonist: 1; ssDAF12 agonist: -1

How did O=S(=O)(c1c(Cl)sc(Cl)c1Br)N1CCCC1 do in these assays?
DAX1 inh-1: 0; DAX1 inh-2: 0; hcDAF12 agonist: -1; hgDAF12 agonist: -1; ssDAF12 agonist: 1.5*

Results for Cc1ccc(C(=O)NCc2ccc(F)cc2)s1 ?
DAX1 inh-1: 0; DAX1 inh-2: 1; hcDAF12 agonist: 0; hgDAF12 agonist: 3; ssDAF12 agonist: -1

Results for O=c1c2c3c(sc2nc2n1CCCCC2)C(O)CCC3 (stereo unspecified) ?
DAX1 inh-1: 4; DAX1 inh-2: 1; hcDAF12 agonist: 2; hgDAF12 agonist: 11*; ssDAF12 agonist: -1
